Experimental data as given in PubChem BioAssay AID624305 (National Center for Advancing Translational Sciences (NCATS), 2012).
Records with an inconclusive call do not appear. Entries that show only a call come without a potency. Unmarked numbers belong to inactive results. Calls of active or inactive are those of the source. Calls come from the whole dose curve; as a rule, active = well fitted activation curve with a large enough effect; inconclusive = small, poorly fitted or top-dose-only effect; inactive = no such curve, though single readings can be large or run the other way.

Assay: qHTS assay for re-activators of p53 using a Luc reporter: Hit Validation; note: nearly all actives have a fitted effect of over 75% in size
Settings: p53-responsive luciferase reporter cells, luminescence, H1299 line expressing heat-sensitive Ala138Val p53; series mostly up to 46.1 µM
Excerpt: The p53 tumor suppressor plays a key role in suppression of tumorigenesis and in human carcinogenesis. It is frequently found inactivated in human cancers, mainly by point mutation. These point mutations are found in a wide variety of human cancers and a majority of them affect the DNA binding domain of the protein. The point mutations either alter native p53 conformation or abolish DNA contact. Additionally, cancer cells with p53 mutations are more resistant to chemo-radiation therapies.
In order to find activators to reactivate this important protein, a cell-based screen for p53-dependent luciferase-reporter expression was developed. A p53-null H1299 lung cancer cell line was stably co-transfected with a temperature sensitive p53 mutant, p53-A138V, and a p53-responsive BP100-luciferase reporter. This cell model has previously been characterized in a gene chip profiling experiment for p53 activation. By lowering the culture temperature from 37 deg C (mutant p53 conformation) to 32 deg C (w.t. p53 conformation), a 30-60 fold increase in activation of luciferase activity is observed. At assay temperate, 37 deg C, basal reporter expression is very low and after the addition of detection reagent, a luminescent read-out is carried out. This is the hit validation assay, confirming the hits identified from the primary screen.
NIH Chemical Genomics Center [NCGC]
NIH Molecular Libraries Probe Production Centers Network [MLPCN]
Assay Provider (PI): Yi Sung, University of Michigan at Ann Arbor
5ul of 1000 cells per well are dispensed in all wells except column 4, into white solid-bottom TC-treated Kalypsys plates. The cells are kept in Opti-MEM and supplemented with 10% FBS and dispensed using a Multidrop (Thermo). Then using the Kalypsys pin-tool, 23nl of compounds are pinned. The compounds are starting concentration at 10mM, with 1:5 dilution, 4 points, and the control compound nocodazole is pinned in column 1 at 25mM, 1:3 dilution, in duplicate, 25mM nocodazole is pinned in column 2. Please note, all concentrations are working concentrations. 5ul of 1pM purified luciferase enzyme is dispensed using the Kalypsys dispenser in column 4. Plates are incubated for 24 hrs at 37 deg C, 5% CO2, and 95% humidity. Then 4ul of the detection reagent Amplite (ABD Bioquest) is added using the Kalypsys dispenser. Plates are incubated for 10 min at ambient room temperature and are then read on the ViewLux (Perkin Elmer) using a clear filter for a luminescent read-out.
Potency is the fitted concentration of half-maximal effect.

SMILES	Potency	activation
COc1ccccc1-c1c(C)nn2c(C)c(C(C)=O)cnc12	inactive	–
Cc1c(C(=O)NC2=NCCS2)oc2ccccc12	0.58 µM (active)	–
c1ccc(COc2ccc(OCCOCCn3cncn3)cc2)cc1	2.91 µM (active)	–
CCCN(C(=O)c1cccc(S(=O)(=O)N2CCCc3ccccc32)c1)C1CCS(=O)(=O)C1 (stereo not given)	inactive	–
Cc1ccc(-c2cc3nc(C)cc(NCc4ccco4)n3n2)cc1	7.31 µM (active)	–
O=C1NC(c2ccc(Br)cc2)=N/C1=C/c1ccco1	0.58 µM (active)	–
Cc1ccc(C)c(Oc2cc(NC(=O)CCCn3nc(C)c([N+](=O)[O-])c3C)cc([N+](=O)[O-])c2)c1	inactive	–
O=C(Nc1ccc(Cl)cc1C(F)(F)F)c1ccccc1	inactive	–
COc1ccc(C(=O)NC2CCc3ccccc32)cc1OC1CCN(C(C)C)CC1 (stereo not given)	inactive	–
CC(OC(=O)c1cccc([N+](=O)[O-])c1)C(=O)N1CCc2ccccc21 (stereo not given)	inactive	–
O=C(O)C1CC(=O)N(c2ccc(Br)cc2)C1 (stereo not given)	inactive	–
COc1ccc(N2C(=O)CC(Cc3ccc(Br)cc3)C2=O)cc1 (stereo not given)	inactive	–
O=C(Nc1cnc2ccccc2c1)C1COc2ccccc2O1 (stereo not given)	9.2 µM (active)	–
O=C(CSCC(=O)Nc1cccc([N+](=O)[O-])c1)Nc1ccccc1	inactive	–
CC(C)OC(=O)CCCCCN1C(=O)CSC1=S	inactive	–
O=S(=O)(CCOc1ccccc1)c1nc2ccccc2[nH]1	inactive	–
Cc1noc(C)c1C(=O)Nc1nc(-c2ccc(F)cc2)cs1	–	-25% [at 9.22 µM]
O=C(NOCc1ccccc1)c1ccccc1	9.2 µM (active)	–
Cc1cc2[nH]c3ccccc3c2c(C)n1	inactive	–
Cc1cccc(/C(N)=N/OC(=O)c2ccc3c(c2)OCO3)c1	9.2 µM (active)	–

SMILES	Potency	activation
CCN(CC)c1ccc(NC(=O)CN2CCN(CC(=O)Nc3ccccc3F)CC2)cc1	inactive	–
O=[N+]([O-])c1ccc(/C=N/NC(=S)Nc2ccccc2F)o1	inactive	–
O=C(Nc1ccc2c(c1)CCC2)c1ccccc1	0.411 µM (active)	–
Cc1ccc(C(=O)NCC(=O)N2CCCCCC2)cc1	inactive	–
Cc1ccc(C)c(OCC(O)CN2C(C)CCCC2C)c1 (stereo not given)	inactive	–
COc1ccc(N2CCN(C(=O)COC(=O)c3ccc(OC(F)F)cc3)CC2)cc1	inactive	–
CCOC(=O)c1sc(NC(=S)NC(=O)c2ccco2)nc1C	inactive	–
O=C(Cn1cc(SCc2ccc(F)cc2)c2ccccc21)N1CCOCC1	inactive	–
CC(=O)c1cc2c(C)c(C(=O)c3ccccc3)oc2cc1O	0.411 µM (active)	–
Cc1cccc(C)c1Nc1c(-c2ccccn2)nc2ccccn12	inactive	–
N#Cc1cccc(N=Cc2c(O)ccc3ccccc23)c1	inactive	–
CC(C)(C)c1ccc(/C=C2\SC(=O)N(CCNC(=O)c3cccc(S(=O)(=O)N4CCOCC4)c3)C2=O)cc1	1.84 µM (active)	–
COc1ccc(C2=NN(C(C#N)c3ccc(OC)cc3)C(c3ccccc3)C2)cc1 (stereo not given)	14.6 µM (active)	–
O=S(=O)(N/N=C/c1ccccc1OCc1ccc(Cl)cc1)c1ccccc1	inactive	–
O=C(/C=C/c1ccco1)Nc1ccc2nn(-c3ccccc3)nc2c1	inactive	–
COc1ccc(C(C)(C)C)cc1NC(=O)Nc1ccc2c(c1)OCO2	inactive	–
COc1cc(CNC2CCCCCCC2)c(Br)cc1OCCO	inactive	–
CC(=O)NC1=C(Nc2ccc(N(C)C)cc2)C(=O)c2ccccc2C1=O	9.2 µM (active)	–
N#C/C(=C\c1ccccc1[N+](=O)[O-])c1nc(C2CC2)cs1	23.1 µM (active)	–
COc1cccc(/C=N/NC(=O)CCc2n[nH]c(=O)[nH]c2=O)c1O	inactive	–
